From PubChem BioAssay AID686971 (National Center for Advancing Translational Sciences (NCATS), 2013)
Among all 360,000 compounds or so, about 7,500 (2.1%) were called active. Another 8% or so got no clear call; they are omitted. What follows is part of a selection rich in actives, with near analogues and random picks from the rest. A number with no mark means an inactive call. The call rests on the fitted dose curve; in most records, active means well fitted cell-killing curve with a large enough effect; inconclusive means small, poorly fitted or top-dose-only effect, or effect the other way, or another doubt; inactive means no such curve, though single readings can be large or run the other way.

Experiment: qHTS for induction of synthetic lethality in tumor cells producing 2HG: qHTS for the HT-1080-IDH1KD cell line;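 on activity, negative = toxicity: 0% = DMSO wells and -100% = cell-free medium wells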
Conditions: HT-1080 IDH1 knockdown viability, ATP luminescence, 48 h; series mostly up to 46.1 µM; activity, negative = toxicity: at the top concentration
Procedure, shortened: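 % activity derives from luminescence (CellTiter-Glo), normalised to DMSO and no-cell wells. HT-1080-IDH1KD cells, 750/well, had 48 h compound exposure at 37 °C.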
Potency means the concentration at half of the fitted maximal effect.

Row | Structure (SMILES) | activity, negative = toxicity [%] | Potency
1 | CC(C)(O)C#Cc1ccc(CN2CCC(CO)(CCc3ccccc3)CC2)cc1 | -15 | 
2 | CCOC(=O)CSC1=C(C#N)C(c2sccc2C)CC(=O)N1 (stereo not given) |  | 1.41 µM (active)
3 | Cc1cccc(CNC(=O)c2sc(=O)n(Cc3ccccc3C)c2C)c1 | -6.96 | 
4 | CC(C)c1ccccc1OCC(O)CN(CC(O)COc1cccc2ccccc12)C(C)C (stereo not given) |  | 25.9 µM (active)
5 | NS(=O)(=O)c1ccc(CNC(=O)c2cc(S(=O)(=O)N3CCOCC3)ccc2N2CCCC2)cc1 | -0.265 | 
6 | CCCNC(=O)c1cc(C2CCCCN2S(=O)(=O)c2cn(C)cn2)on1 (stereo not given) | 0 | 
7 | Cc1ccc(S(=O)(=O)Nc2nc(C)cc(-n3nc(C)cc3C)n2)cc1 |  | 15.8 µM (active)
8 | C/C(=N\NC(=O)c1ccoc1C)c1ccccc1O |  | 13 µM (active)
9 | CSc1ncc(Sc2ccccc2)c(C(=O)O)n1 | 12.7 | 
10 | O=C(CCCOc1ccc(Cl)cc1Cl)NNC(=O)C1CCC1 | -11.3 | 
11 | CCOC(=O)N1CCN(C(=O)C2CCN(S(=O)(=O)c3cc(Cl)ccc3OCC)CC2)CC1 | 1.79 | 
12 | CCN(CC)CCn1c(/N=C/c2cc(Br)ccc2O)nc2ccccc21 | -22.5 | 
13 | COc1ccc(CNC(=O)CCN2C(=O)c3ccccc3C2=O)cc1 | 17.2 | 
14 | Cc1cccc(C)c1-n1nnnc1C1(C)CCC(=O)N1CCOc1ccccc1 (stereo not given) | 3.21 | 
15 | CCCCc1nnc(NC(=O)CS(=O)(=O)Cc2ccccc2)s1 | -1.65 | 
16 | CCOC(=O)Cc1ncccc1C(=O)Nc1ccc(OC)cc1 | -0.0069 | 
17 | CCCCCNC(=O)C1C(=O)Nc2ccccc2C(=O)N1C(C)(C)C (stereo not given) | 10.7 | 
18 | COC(=O)c1ccc2c(c1)S(=O)(=O)NC2C (stereo not given) | 7.29 | 
19 | Oc1ccccc1C=NC1CCCCC1N=Cc1ccccc1O (stereo not given) | 2.75 | 
20 | CCOC(=O)c1cnc(-n2nc(C)cc2C)nc1NNc1cc(C)nc(-c2ccccc2)n1 | -24.4 | 
21 | CCCCCCN1C[C@H](O)[C@@H](n2cc(C3CC3)nn2)C[C@@H]1c1ccc(Cl)cc1 | 6.32 | 
22 | COc1cc(-c2nnc(NC(=O)CS(=O)(=O)c3ccc(Cl)cc3)o2)cc(OC)c1OC | -18.1 | 
23 | COc1ccc(/C=N/NC(=O)C2CC2)c(OC)c1OC | 16.6 | 
24 | CCCCCNC(=O)C(c1ccc(OC)cc1)n1c(=O)c(-c2ccccc2)nc2ccccc21 (stereo not given) | -17.2 | 
25 | COc1ccccc1NC(=O)C1=C(C)Nc2nc3ccccc3n2C1c1cccs1 (stereo not given) |  | 5.17 µM (active)

Row | Structure (SMILES) | activity, negative = toxicity [%] | Potency
26 | N=c1c2c(-c3ccccc3)c(-c3ccccc3)n(Cc3ccccc3)c2ncn1CCCO |  | 5.62 µM (active)
27 | CCCCC(O)C1=C[N+](=O)CC=C1 (stereo not given) | 2.6 | 
28 | O=C(CO/N=C/c1ccccc1O)NNC(=O)c1ccccc1Cl | -23.8 | 
29 | OCCN1CCN(c2ncnc3c2ncn3[C@H]2CN(Cc3ccco3)C[C@@H](CO)O2)CC1 | 20.7 | 
30 | COCCNc1nc(Nc2ccccc2Cl)c2sc(-c3ccccc3)cc2n1 | -1.87 | 
31 | CC(C)(C)c1ccc(C(=O)NCCn2c(N)c(C#N)c3nc4ccccc4nc32)cc1 |  | 16.4 µM (active)
32 | CCC(=O)c1ccc(N2CCN(C(=O)c3cc([N+](=O)[O-])ccc3F)CC2)c(F)c1 | 2.7 | 
33 | COc1cc(C=NC2CCCCC2)ccc1O | 0.126 | 
34 | COc1ccc(C2CC(c3ccccc3)=NN2C(=O)COC(=O)COc2ccccc2)cc1 (stereo not given) | -0.202 | 
35 | C[C@H]1CN([C@@H](C)CO)C(=O)CCCn2nncc2CO[C@@H]1CN(C)Cc1ccc(Oc2ccccc2)cc1 | -5.96 | 
36 | COc1ccc([C@H]2N[C@]3(CCCN(CC4CCCCC4)C3=O)[C@H]3C(=O)N(C)C(=O)[C@@H]23)cc1 | 12 | 
37 | CC(C)Nc1ncnc2c1ncn2[C@H]1CN(Cc2ccncc2)C[C@@H](CO)O1 | 8.01 | 
38 | CC(C)c1ccc2c(c1)c(SC(C)(C)C)c(CC(C)(C)C(=O)O)n2Cc1ccc(Cl)cc1 |  | 18.4 µM (active)
39 | CN(Cc1ccccc1)CC(O)COc1ccc(CNCc2cc3ccccc3s2)cc1 (stereo not given) |  | 20.6 µM (active)
40 | Cc1ccc(-c2nc3ccc(Cl)cn3c2Cc2ccccc2)cc1 | 14.3 | 
41 | CC(=O)OCC(C)n1c(=O)c2ccccc2n1C(C)=O (stereo not given) | 12.7 | 
42 | CC(C)c1cc(C(=O)N(C)C2CCCN(Cc3ccccc3F)C2)n(C)n1 (stereo not given) | -6.92 | 
43 | COc1ccc(C=C2CCC3C(CCCC34OCCO4)C2=O)cc1 (stereo not given) | -0.459 | 
44 | O=C(CCC(=O)OCc1ccc(Cl)cc1)Nc1ccccc1 | 0.564 | 
45 | CCCCCCCCN1C(=O)[C@H](CC(=O)NCC23CC4CC(CC(C4)C2)C3)C[C@@]2(C(=O)OC)CCCCC=C12 | 4.09 | 
46 | OC(c1ccc(F)cc1)c1ncc(-c2cccc(C(F)(F)F)c2)[nH]1 (stereo not given) | 0 | 
47 | CCN1CCC(O)(/C=C/c2ccc(C)cc2)C(C(=O)/C=C/c2ccc(C)cc2)C1 (stereo not given) |  | 11.6 µM (active)
48 | Cc1nc2c(OCc3ccc(Cl)cc3)cccn2c1N(C)Cc1cccs1 |  | 16.4 µM (active)
49 | CCNC(=O)C1(C)CCCN(Cc2noc(-c3ccccc3OC)n2)C1 (stereo not given) | 29.5 | 
50 | OCCc1ccc(NCCc2ccco2)cc1 | 9.4 | 
